Experimental data taken from PubChem BioAssay (Tox21).
Results filed as inconclusive are left out. Activity calls are given as the source filed them. Unless noted, the call rests on the fitted dose curve; in most records, active means well fitted curve in the direction sought with a large enough effect in the repeat runs; inconclusive means weak or mixed curves; inactive means no such curve, though single readings can be large; an effect the other way counts as inactive or inconclusive.

Key:
[1] = qHTS assay to identify small molecule antagonists of the vitamin D receptor (VDR) signaling pathway - cell viability counter screen (AID 743225); further: on the % scale 0 is the no-effect control and ±100 the full control effect; nearly all actives have a fitted effect of over 50% in size
Outline: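 Cells (VDR-UAS-bla HEK 293T) are plated, rested 4 h at 37C, dosed with compound and 3 nM final 1-alpha,25-dihydroxy vitamin D3, and incubated 16 h. Viability is taken from CellTiter-Glo luminescence in the reporter wells.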

[2] = qHTS assay to identify small molecule agonists of the NFkB signaling pathway (AID 1159509; active means well fitted curve in the direction sought with a large enough effect in the signal ratio in the repeat runs, not every such curve was filed as active; the % refers to the signal ratio; further: series mostly up to about 61 µM; on the % scale 0 is the no-effect control and ±100 the full control effect)
Outline: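 After overnight attachment, reporter cells received test compounds, DMSO or positive controls and were incubated 5 hr at 37 C. FRET substrate was then added for 1.5 hr at room temperature before dual-emission fluorescence reading.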

[3] = qHTS assay to identify small molecule agonists of the NFkB signaling pathway - cell viability counter screen (AID 1159515; calls by dose curve; further: series mostly up to about 61 µM; on the % scale 0 is the no-effect control and ±100 the full control effect; nearly all actives have a fitted effect of over 55% in size)
Outline: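 Using the same wells as the NFkB reporter read, ME-180 NFkB-bla cells given compounds for 5 hr were assessed for viability via CellTiter-Glo, with luminescence taken after a 30 min room-temperature incubation.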

[4] = qHTS assay to identify small molecule agonists of the endoplasmic reticulum stress response signaling pathway (AID 1159516; active means well fitted activation curve with a large enough effect in the signal ratio in the repeat runs, not every such curve was filed as active; the % refers to the signal ratio; further: on the % scale 0 is the no-effect control and ±100 the full control effect)
Outline: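 An ESRE-bla HeLa cell assay: compounds were pin-transferred from DMSO onto overnight-plated cells and left 5 hr at 37 C. Substrate was then loaded for 2 hr at room temperature before reading fluorescence at 460 nm and 530 nm.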

[5] = qHTS assay to identify small molecule agonists of the endoplasmic reticulum stress response signaling pathway - cell viability counter screen (AID 1159517; calls by dose curve;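 further: HeLa cells carrying an ER stress response element beta-lactamase reporter; series mostly up to about 61 µM; on the % scale 0 is the no-effect control and ±100 the full control effect; nearly all actives have a fitted effect of over 50% in size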)
Outline: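 Luminescence readout: CellTiter-Glo, 30 min RT, same wells as the ESRE-bla reporter read. HeLa ESRE-bla, 1,500 cells/well, o/n 37 C; cpd 5 hr 37 C/5% CO2.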

[6] = qHTS assay to identify small molecule antagonists of the retinoid-related orphan receptor gamma (ROR-gamma) signaling pathway - cell viability counter screen (AID 1159520); further: on the % scale 0 is the no-effect control and ±100 the full control effect; nearly all actives have a fitted effect of over 50% in size
Outline: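 Tet-on ROR gamma CHO cells (1,000/well) were plated 4 hr, given compounds in DMSO for 2 hr at 37 C, then induced with 1 uM final doxycycline for 16 hr. Viability was read as ATP by CellTiter-Glo luminescence after 30 min.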

[7] = target: Nuclear receptor ROR-gamma (Homo sapiens) (UniProt P51449); assay: qHTS assay to identify small molecule antagonists of the retinoid-related orphan receptor gamma (ROR-gamma) signaling pathway (AID 1159521;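 further: CHO cells with doxycycline inducible ROR-gamma driving an RORE luciferase reporter; top concentration of the series differs between compounds; on the % scale 0 is the no-effect control and ±100 the full control effect; nearly all actives have a fitted effect of over 50% in size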)
Outline: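 RORγ antagonism is scored from reduced reporter luminescence in Tet-on CHO cells. Induction used 1 uM final doxycycline hyclate for 16 h at 37 C, following a 2 h compound exposure.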

[8] = qHTS assay to identify small molecule agonists of the AP-1 signaling pathway - cell viability counter screen (AID 1159525; calls by dose curve; further: nearly all actives have a fitted effect of over 55% in size)
Outline: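 ME-180 AP-1-bla, 2500 cells/well, Opti-MEM + 0.5% dialyzed FBS; overnight 37 °C; cpd 15-pt titration, 5 h 37 °C; CellTiter-Glo 30 min RT; luminescence read; normalised to TOAB and DMSO controls.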

[9] = qHTS assay to identify small molecule agonists of the AP-1 signaling pathway (AID 1159526; calls by dose curve; further: on the % scale 0 is the no-effect control and ±100 the full control effect)
[10] = target: Retinoic acid receptor RXR-alpha (Homo sapiens) (UniProt P19793); assay: qHTS assay to identify small molecule agonists of the RXR signaling pathway (AID 1159527; calls by dose curve; further: on the % scale 0 is the no-effect control and ±100 the full control effect; nearly all actives have a fitted effect of over 35% in size)
Sequence of Retinoic acid receptor RXR-alpha (Homo sapiens) (P19793 whole entry, looked up): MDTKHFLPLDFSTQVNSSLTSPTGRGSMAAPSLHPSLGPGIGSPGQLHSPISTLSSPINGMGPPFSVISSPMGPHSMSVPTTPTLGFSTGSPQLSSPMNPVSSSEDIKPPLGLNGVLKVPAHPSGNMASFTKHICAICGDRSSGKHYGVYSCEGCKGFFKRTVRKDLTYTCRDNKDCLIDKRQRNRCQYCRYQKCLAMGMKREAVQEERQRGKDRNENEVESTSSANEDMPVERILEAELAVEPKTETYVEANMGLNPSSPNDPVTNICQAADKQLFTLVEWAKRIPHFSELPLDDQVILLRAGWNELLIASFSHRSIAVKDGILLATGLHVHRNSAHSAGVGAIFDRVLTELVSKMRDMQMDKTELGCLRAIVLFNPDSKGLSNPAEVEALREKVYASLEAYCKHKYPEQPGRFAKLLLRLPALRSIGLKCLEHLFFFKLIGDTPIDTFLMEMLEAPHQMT
Outline: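 qHTS of the Tox21 10K library in GeneBLAzer RXR-alpha HEK 293T cells carrying a beta-lactamase reporter […]; 16 hr treatment, 9-cis retinoic acid as agonist control, FRET read-out.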

[11] = qHTS assay to identify small molecule agonists of the RXR signaling pathway - cell viability counter screen (AID 1159529)
Outline: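 Cell viability is measured by CellTiter-Glo luminescence, 30 min at room temperature, in wells already read for beta-lactamase. Engineered HEK 293T cells (RXR-alpha-UAS-bla) are dosed 16 hr at 37 C. Tetraoctyl ammonium bromide serves as positive control.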

[12] = qHTS assay to identify small molecule antagonists of the retinoid acid receptor (RAR) signaling pathway - cell viability counter screen (AID 1159551); further: on the % scale 0 is the no-effect control and ±100 the full control effect; nearly all actives have a fitted effect of over 35% in size
Outline: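 Retinol-stimulated (1 uM final) C3RL4 cells, compound 6 h, 37 C; readout CellTiter-Glo luminescence (ATP) after 30 min RT incubation.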

[13] = qHTS assay to identify small molecule antagonists of the retinoic acid receptor (RAR) signaling pathway (AID 1159552)
Outline: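 Quantitative HTS in C3RL4 RARE-luciferase reporter cells. Compounds were added with 1 uM (final) retinol; luminescence was read after 6 hr.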

[14] = qHTS assay to identify small molecule agonists of the retinoic acid receptor (RAR) signaling pathway (AID 1159553); further: on the % scale 0 is the no-effect control and ±100 the full control effect
Outline: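 Reporter readout comes from luciferase under RARE control in C3RL4 cells; compound exposure lasts 6 hr at 37 C in 5% CO2, and luminescence is recorded following a 30 min room-temperature incubation with reagent.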

Cc1ccc2c(c1)C1CN(C)CCC1N2 (stereo not given)
inactive: Potency [1] | outcome [2] | outcome [3] | outcome [4] | Potency [5] | activity, negative = cytotoxicity [6] 3.75% [at 19 µM] | activity change, negative = inhibition [7] 3.88% [at 19 µM] | viability change, negative = cytotoxic [8] 5.2% [at 15.8 µM] | activation [9] 8.05% [at 15.8 µM] | activation [10] -0.325% [at 15.8 µM] | activity change, negative = cytotoxicity [11] -17.4% [at 15.8 µM] | activity change, negative = cytotoxicity [12] 2.36% [at 19 µM] | activity, negative = inhibition [13] -12.3% [at 19 µM] | Potency [14]

CCC1(c2cccc(O)c2)CCCCN(C)C1 (stereo not given)
inactive: Potency [1] | outcome [2] | outcome [3] | outcome [4] | Potency [5] | Potency [6] | Potency [7] | Potency [8] | outcome [9] | Potency [10] | Potency [11] | Potency [12] | Potency [13]

CC(C)(C1CCC(O)CC1)C1CCC(O)CC1 (stereo not given)
inactive: Potency [1] | outcome [2] | outcome [3] | outcome [4] | Potency [5] | Potency [6] | Potency [7] | Potency [8] | outcome [9] | Potency [10] | Potency [11] | Potency [12] | Potency [13] | Potency [14]

c1cncc([C@@H]2CCCCN2)c1
inactive: Potency [1] | outcome [2] | outcome [3] | outcome [4] | Potency [5] | Potency [6] | Potency [7] | Potency [8] | outcome [9] | Potency [10] | Potency [11] | Potency [12] | Potency [13]

O=C(O)C(F)(F)C(F)(F)C(F)(F)C(F)(F)C(F)(F)C(F)(F)F
inactive: Potency [1] | outcome [2] | outcome [3] | outcome [4] | Potency [5] | Potency [6] | Potency [7] | Potency [8] | outcome [9] | Potency [10] | Potency [11] | Potency [12] | Potency [14]

CCCOC(=O)Cc1ccc(OCC(=O)N(CC)CC)c(OC)c1
inactive: Potency [1] | outcome [2] | outcome [3] | outcome [4] | Potency [5] | Potency [6] | Potency [7] | Potency [8] | outcome [9] | Potency [10] | Potency [11] | Potency [12] | Potency [13] | Potency [14]

Brc1c(Br)c(Br)c(Br)c(Br)c1Br
inactive: activation [2] 0.368% [at 6.95 µM] | activity, negative = cytotoxic [3] -11.1% [at 6.95 µM] | activation [4] -0.555% [at 6.95 µM] | activity change, negative = cytotoxicity [5] 1.86% [at 6.95 µM] | activity, negative = cytotoxicity [6] 1.32% [at 8.39 µM] | activity change, negative = inhibition [7] 19.7% [at 8.39 µM] | viability change, negative = cytotoxic [8] -3.27% [at 6.97 µM] | activation [9] -7% [at 6.97 µM] | activity change, negative = cytotoxicity [11] 7.53% [at 6.97 µM] | activity change, negative = cytotoxicity [12] -4.22% [at 8.39 µM] | activity, negative = inhibition [13] -18.1% [at 8.39 µM] | activation [14] -2.33% [at 8.36 µM]

CCCC[N+](=O)[O-]
inactive: Potency [1] | outcome [2] | outcome [3] | outcome [4] | Potency [5] | Potency [6] | Potency [7] | Potency [8] | outcome [9] | Potency [10] | Potency [11] | Potency [12] | Potency [13] | Potency [14]

CC(Cc1ccccc1)NCCn1cnc2c1c(=O)n(C)c(=O)n2C (stereo not given)
inactive: Potency [1] | outcome [2] | outcome [3] | outcome [4] | Potency [5] | Potency [6] | Potency [7] | Potency [8] | outcome [9] | Potency [10] | Potency [11] | Potency [12] | Potency [13]

CCOC(=O)C(SP(=S)(OC)OC)c1ccccc1 (stereo not given)
inactive: Potency [1] | outcome [2] | outcome [3] | outcome [4] | Potency [5] | Potency [6] | Potency [7] | Potency [8] | outcome [9] | Potency [10] | Potency [11] | Potency [12] | Potency [13]

C=C1C[C@@H]2[C@H](CC[C@]3(C)C(=O)CC[C@@H]23)[C@@]2(C)C=CC(=O)C=C12
inactive: Potency [1] | outcome [2] | outcome [3] | outcome [4] | Potency [5] | Potency [6] | Potency [7] | Potency [8] | outcome [9] | Potency [10] | Potency [11] | Potency [12] | Potency [13] | Potency [14]

CCOC(=O)Nc1cccc(OC(=O)Nc2ccccc2)c1
inactive: Potency [1] | outcome [2] | outcome [3] | outcome [4] | Potency [5] | Potency [6] | Potency [7] | Potency [8] | outcome [9] | Potency [10] | Potency [11] | Potency [12] | Potency [13]

Cn1c(N)nc2c3cccnc3ccc21
inactive: Potency [1] | outcome [2] | outcome [3] | outcome [4] | Potency [5] | Potency [6] | Potency [7] | Potency [8] | outcome [9] | Potency [10] | Potency [11] | Potency [12] | Potency [13]

CCCC(C)(COC(N)=O)COC(N)=O
inactive: Potency [1] | outcome [2] | outcome [3] | outcome [4] | Potency [5] | Potency [6] | Potency [7] | Potency [8] | outcome [9] | Potency [10] | Potency [11] | Potency [12] | Potency [13]

O=C(Cl)CCl
inactive: Potency [1] | outcome [2] | outcome [3] | outcome [4] | Potency [5] | Potency [6] | Potency [7] | Potency [8] | outcome [9] | Potency [10] | Potency [11] | Potency [12] | Potency [13]

Cc1ccc2cc(C)ccc2c1
inactive: Potency [1] | outcome [2] | outcome [3] | outcome [4] | Potency [5] | Potency [6] | Potency [7] | Potency [8] | outcome [9] | Potency [10] | Potency [11] | Potency [12] | Potency [13] | Potency [14]

C(COCC1CO1)OCC1CO1 (stereo not given)
inactive: Potency [1] | outcome [2] | outcome [3] | outcome [4] | Potency [5] | Potency [6] | Potency [7] | Potency [8] | outcome [9] | Potency [10] | Potency [11] | Potency [12] | Potency [13]

CC#Cc1cc(C)nc(Nc2ccccc2)n1
inactive: Potency [1] | outcome [2] | outcome [3] | outcome [4] | Potency [5] | Potency [6] | Potency [7] | Potency [8] | outcome [9] | Potency [10] | Potency [11] | Potency [12] | Potency [13]

CC(=NC#N)N(C)Cc1ccc(Cl)nc1
inactive: Potency [1] | outcome [2] | outcome [3] | outcome [4] | Potency [5] | Potency [6] | Potency [7] | Potency [8] | outcome [9] | Potency [10] | Potency [11] | Potency [12] | Potency [13]

COC(=O)c1ccc(CBr)cc1
inactive: Potency [1] | outcome [2] | outcome [3] | outcome [4] | Potency [5] | Potency [6] | Potency [7] | Potency [8] | outcome [9] | Potency [10] | Potency [11] | Potency [12] | Potency [13]
